Results reported in PubChem BioAssay (NCATS).
Records with an inconclusive call do not appear. Entries that show only a call come without a potency. Calls of active or inactive are those of the source. The call rests on the fitted dose curve; in most records, active means well fitted inhibition curve with a large enough effect; inconclusive means small, poorly fitted or top-dose-only effect; inactive means no such curve, though single readings can be large or run the other way. Residues, ends and D or L forms follow the SMILES beside them. *: point of attachment. Cbz = O=C(OCc1ccccc1)*

experiment: qHTS for Inhibitors of ATXN expression: Validation (AID 588378); conditions: cell-based ATXN2 expression reporter assay, luminescence; series mostly up to 57.1 µM; further: nearly all actives have a fitted effect of over 75% in size
Text: Spinocerebellar ataxia type 2 (SCA2) is a multisystem neurodegenerative disease caused by a dominantly-acting mutation leading to expansion of a polyQ domain in the ataxin-2 protein (ATXN2). SCA2 patients develop progressive ataxia and later lose function in other neuronal systems. Prominent parkinsonian signs develop in some patients. Similar to many neurodegenerative disorders, no symptomatic or disease-modifying treatments are known.
The primary objective of project is to identify compounds inhibiting ATXN2 expression and to test them for efficacy in SCA2 mouse models. To this end, in a collaboration between Dr. Daniel Scoles and scientists at NCGC, a cell-based assay adapted to high-throughput screening has been developed to screen the NIH Molecular Libraries Small Molecule Repository (MLSMR).
NIH Chemical Genomics Center [NCGC]
NIH Molecular Libraries Probe Centers Network [MLPCN]
Assay Submitter (PI): Stefan Pulst and Daniel Scoles, University of Utah
4 ul of HEK293-ATXN2-FFLuc cell suspension (TBD cells/microL in phenol-red free DMEM) are dispensed into Greiner white solid bottom 1536-well assay plates, yielding a final well density of TBD cells/well. Plates are incubated for 2 hrs at 37 degrees C in 5% humidified CO2 to allow cell attachment. Compounds are then transferred via Kalypsys pin tool equipped with 1536-pin array (10nl slotted pins, V&P Scientific, San Diego, CA). In addition, duplicate serial dilutions of the control compounds ChemBridge 5553825, a previously identified ATXN2 expression inhibitor, and a known luciferase inhibitor, are pin-transferred. After incubation at 37 degrees C in 5% humidified CO2 for 24 hrs, CellTiter-Fluor reagent (1 ul) (Promega, Madison, WI) is then added and plates are incubated for 30 minutes, before being transferred to a ViewLux high-throughput CCD imager (PerkinElmer), wherein single end-point fluorescence measurements are acquired using the 405 nm excitation/525 nm emission filter set to assess cell viability. Next, Bright-Glo luciferase substrate detection reagent (3 ul) (Promega, Madison, WI) is added to each well and incubated for an additional 5 minutes. Luminescence is then measured on the ViewLux imager equipped with a clear emission filter using a 2 sec exposure.

Q: With `CC(=O)NCCc1c[nH]c2ccc(O)cc12` as the compound, how does the Potency read?
A: inactive

Q: Which Potency does the source give for `O=C(O)c1cc(=O)cc(C(=O)O)[nH]1` here?
A: inactive

Q: With `O=C1OC(=O)C2C3CCC(O3)C12` (stereo not given) as the compound, how does the Potency read?
A: inactive

Q: For `CN(C)C(=O)/N=N/C(=O)N(C)C`, which Potency is on record?
A: inactive

Q: Which Potency does the source give for `Nc1nc2c(cnn2CCc2ccccc2)c2nc(-c3ccco3)nn12` here?
A: inactive

Q: For `O=C(O)Cc1c[nH]c2ccc(O)cc12`, which Potency is on record?
A: inactive

Q: With `COc1ccc(CCN(C)CCc2ccc(OC)c(OC)c2)cc1OC` as the compound, how does the Potency read?
A: inactive

Q: For `C[C@]12C=CC(=O)C=C1CC[C@@H]1C2=CC[C@]2(C)[C@@H](C(=O)CN3CCN(c4cc(N5CCCC5)nc(N5CCCC5)n4)CC3)CC[C@@H]12`, which Potency is on record?
A: inactive

Q: With `CCCCCCCCCCC(C)(C)C(=O)Nc1c(OC)cc(OC)cc1OC` as the compound, how does the Potency read?
A: inactive

Q: For `N[C@@H](Cc1ccc(F)cc1)C(=O)O`, which Potency is on record?
A: inactive

Q: Which Potency does the source give for `CC(=O)/C(C)=N/O` here?
A: inactive

Q: With `NC(N)=NC(N)=Nc1cccc(Cl)c1` as the compound, how does the Potency read?
A: inactive

Q: For `O=C(O)Cc1ccc(O)c(O)c1`, which Potency is on record?
A: inactive

Q: For `CC1=C(C(=O)O)N2C(=O)[C@@H](NC(=O)C(N)C3=CCC=CC3)[C@H]2SC1` (stereo not given in full), which Potency is on record?
A: inactive

Q: Which Potency does the source give for `COc1ccc(C(=O)NCc2cccnc2)cc1C(=O)NCc1cccnc1` here?
A: inactive

Q: With `CC(C)[C@@H]1CC[C@@H](C)C[C@@H]1P(=O)(c1ccccc1)c1ccccc1` as the compound, how does the Potency read?
A: inactive

Q: Which Potency does the source give for `Nc1nc2ccc(Cl)cc2c2nc(-c3ccco3)nn12` here?
A: inactive

Q: Which Potency does the source give for `COc1cc(/C=C(\C#N)C(=O)c2ccc(O)c(O)c2)cc(I)c1O` here?
A: inactive

Q: With `O=c1[nH]c(=S)[nH]c(-c2ccccc2)c1Cc1c(O)ccc2ccccc12` as the compound, how does the Potency read?
A: inactive

Q: For `COC(=O)C(C)(N)Cc1ccc(O)cc1` (stereo not given), which Potency is on record?
A: inactive

Q: Which Potency does the source give for `NCCCCN=C(N)N` here?
A: inactive

Q: Which Potency does the source give for `CC(C)[C@H](NC(=O)OCc1ccccc1)C(=O)N[C@H](C=O)Cc1ccccc1` (Cbz-Val-Phe-aldehyde) here?
A: inactive

Q: With `O=C(O)C1=CCCNC1` as the compound, how does the Potency read?
A: inactive

Q: With `OCC1NCC(O)C(O)C1O` (stereo not given) as the compound, how does the Potency read?
A: inactive

Q: For `N#Cc1cc2nc(O)c(O)nc2cc1[N+](=O)[O-]`, which Potency is on record?
A: inactive

Q: With `O=C1C2C=CC=CC2=NC(=S)N1CCN1CCC(=C(c2ccc(F)cc2)c2ccc(F)cc2)CC1` (stereo not given) as the compound, how does the Potency read?
A: inactive

Q: With `CCN(c1nc(N)c(C(=O)N=C(N)N)nc1Cl)C(C)C` as the compound, how does the Potency read?
A: inactive

Q: Which Potency does the source give for `O=c1onc2cnc3ccccc3n12` here?
A: inactive

Q: With `Oc1cc2c(cc1O)C(c1ccccc1)CNCC2` (stereo not given) as the compound, how does the Potency read?
A: inactive

Q: For `O=c1oc(Cl)c(Cl)c2ccccc12`, which Potency is on record?
A: inactive

Q: With `Cc1nc2n(c(=O)c1CCN1CCC(c3noc4cc(F)ccc34)CC1)CCCC2O` (stereo not given) as the compound, how does the Potency read?
A: inactive

Q: Which Potency does the source give for `CC1=C(/C=C/C(C)=C/C=C/C(C)=C\C(=O)O)C(C)(C)CCC1` here?
A: inactive

Q: For `CN[C@H](CC(=O)O)C(=O)O`, which Potency is on record?
A: inactive

Q: For `N[C@@H](Cc1c[nH]c2ccccc12)C(=O)O`, which Potency is on record?
A: inactive

Q: Which Potency does the source give for `Cc1cc(Cn2cnc3c2C[C@@H](C(=O)O)N(C(=O)C(c2ccccc2)c2ccccc2)C3)ccc1N` here?
A: inactive

Q: With `Nc1ccc(-c2ccc3ccccc3n2)cc1` as the compound, how does the Potency read?
A: inactive

Q: With `CCCn1c(=O)c(C)cn2nc(N)nc12` as the compound, how does the Potency read?
A: inactive

Q: Which Potency does the source give for `O=C(O)C1=CCCN(CCON=C(c2ccccc2)c2ccccc2)C1` here?
A: inactive

Q: For `O=C(O)C1CCCNC1` (stereo not given), which Potency is on record?
A: inactive

Q: With `CCCCCCCCCCC/C=C\C(C)(C)/C=C\CCCC(=O)O` as the compound, how does the Potency read?
A: inactive
